The panel holds about 83,000 compounds, 20% with a hit somewhere; the sample as a whole holds those more often.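 The endpoint reported here, percent growth, reads 100 for growth as untreated, 0 for no net growth and -100 for all cells dead.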 Values without a mark were called inactive. Activity calls are given as the source filed them. Rule for the calls: active = growth percent below 10; inactive = the rest.

Test systems include SR leukemia; RPMI-8226 leukemia; OVCAR-8 ovarian; OVCAR-5 ovarian; OVCAR-4 ovarian; SK-OV-3 ovarian; IGROV1 ovarian; OVCAR-3 ovarian; HS 578T breast; NCI/ADR-RES ovarian; T-47D breast; BT-549 breast; MDA-MB-435 melanoma; SW-620 colon; MCF7 breast; HCT-116 colon; HCC-2998 colon; KM12 colon.
Common to all, as to experiment: NCI-60 one-dose screen, 48 h (100 = growth as untreated, 0 = no growth, -100 = all killed)
Holding throughout (details): 10 µM

Regarding `N=C(N)c1ccc(-c2ccc(-c3ccccc3)s2)cc1F`, the growth was -11.6% (active) with SR leukemia; -60.2% (active) in the test with RPMI-8226 leukemia; -32.9% (active) in the test on OVCAR-8 ovarian; -96.8% (active) in the test with OVCAR-5 ovarian; -57.2% (active) in the test with OVCAR-4 ovarian; -92.4% (active) in the test with SK-OV-3 ovarian. In addition, the growth with IGROV1 ovarian is -51.2% (active); in the test on OVCAR-3 ovarian, -94.6% (active); in the test on HS 578T breast it was -41.6% (active); in the test with NCI/ADR-RES ovarian, -50.8% (active); in the test on T-47D breast, -65.6% (active); in the test on BT-549 breast, -96.8% (active). In addition, the growth in the test on MDA-MB-435 melanoma was -84.2% (active); in the test on SW-620 colon it was -85.4% (active); with MCF7 breast, -71.7% (active); in the test on HCT-116 colon, -91.8% (active); with HCC-2998 colon, -79.1% (active); in the test with KM12 colon, -86.1% (active).
For `O=C1NN(c2ccccc2)C(c2cccnc2)=N/C1=C\c1cccnc1`, the growth with SR leukemia is 73.6%; with RPMI-8226 leukemia, 83.3%; with OVCAR-8 ovarian it was 106%; with OVCAR-5 ovarian it was 85.8%; with OVCAR-4 ovarian, 94.3%; with SK-OV-3 ovarian, 104%. In addition, the growth with IGROV1 ovarian is 103%; with OVCAR-3 ovarian, 89.8%; in the test with HS 578T breast, 87.1%; in the test with NCI/ADR-RES ovarian, 91.2%; in the test with T-47D breast it was 96.7%; with BT-549 breast it was 101%. In addition, the growth with MDA-MB-435 melanoma was 92.4%; with SW-620 colon it was 110%; in the test with MCF7 breast it was 92.1%; in the test with HCT-116 colon, 91.9%; with HCC-2998 colon, 99%; with KM12 colon it was 95%.
As to `CCN(CC)CCCOC(=O)Nc1ccccc1Cl`, the growth in the test on SR leukemia is 101%; with RPMI-8226 leukemia, 97.3%; with OVCAR-8 ovarian, 111%; in the test with OVCAR-5 ovarian it was 110%; with OVCAR-4 ovarian it was 115%; in the test with SK-OV-3 ovarian, 111%. Besides, the growth is 123% with IGROV1 ovarian; 124% with OVCAR-3 ovarian; 121% with HS 578T breast; 107% with NCI/ADR-RES ovarian; 106% in the test with T-47D breast; 111% in the test on BT-549 breast. For the same compound, the growth in the test on MDA-MB-435 melanoma is 105%; with SW-620 colon it was 102%; with MCF7 breast it was 112%; with HCT-116 colon, 113%; in the test with HCC-2998 colon it was 110%; with KM12 colon, 111%.
On to `O=C1/C(=C/c2ccc(O)cc2O)N=C2SCCCN12`, for which the growth with SR leukemia was 89.8%; with RPMI-8226 leukemia it was 103%; with OVCAR-8 ovarian, 97.5%; in the test with OVCAR-5 ovarian it was 92.9%; with OVCAR-4 ovarian it was 97.1%; in the test with SK-OV-3 ovarian it was 102%. Besides, the growth in the test with IGROV1 ovarian is 101%; in the test with OVCAR-3 ovarian it was 98.6%; with HS 578T breast it was 105%; in the test with NCI/ADR-RES ovarian, 98.7%; in the test on T-47D breast it was 85%; in the test with BT-549 breast, 96.9%. The growth with MDA-MB-435 melanoma was 99.2%; in the test with SW-620 colon, 107%; in the test on MCF7 breast, 108%; in the test with HCT-116 colon, 99.5%; in the test with HCC-2998 colon, 119%; with KM12 colon, 91.3%.
For `CCCCCCCCCCCCCC[n+]1ccccc1`, the growth with SR leukemia was -22.6% (active); with RPMI-8226 leukemia, -57% (active); with OVCAR-8 ovarian it was -68.7% (active); in the test with OVCAR-5 ovarian, 5.24% (active); with OVCAR-4 ovarian, -6.58% (active); with SK-OV-3 ovarian, -0.0653% (active). Moreover, the growth in the test with IGROV1 ovarian is -60.4% (active); with OVCAR-3 ovarian it was -51.2% (active); in the test with HS 578T breast it was -12.6% (active); in the test on NCI/ADR-RES ovarian, 73.3%; in the test with T-47D breast it was 12.7%; with BT-549 breast, -42.4% (active). Besides, the growth in the test on MDA-MB-435 melanoma is -87.6% (active); with SW-620 colon, 2.31% (active); with MCF7 breast, 2.73% (active); in the test with HCT-116 colon, -44.3% (active); in the test with HCC-2998 colon, -72.1% (active); in the test with KM12 colon, -86.1% (active).
As to `NC1CCC(Nc2nc(NCc3ccc(-c4ccco4)nc3)c3ncn(C4CCCC4)c3n2)CC1` (centres undefined), the growth in the test with SR leukemia is -3.17% (active); in the test on RPMI-8226 leukemia it was -18.3% (active); in the test on OVCAR-8 ovarian it was 11.8%; with OVCAR-5 ovarian, 25.1%; in the test on OVCAR-4 ovarian it was 2.67% (active); in the test on SK-OV-3 ovarian, -0.9% (active). Moreover, the growth with IGROV1 ovarian is 8.71% (active); with OVCAR-3 ovarian, 1.37% (active); in the test on HS 578T breast it was 10.7%; in the test with NCI/ADR-RES ovarian, 79.5%; with T-47D breast, -11.3% (active); in the test with BT-549 breast, -25.7% (active). In addition, the growth is 11.4% in the test with MDA-MB-435 melanoma; 7.93% (active) with SW-620 colon; 1.09% (active) in the test on MCF7 breast; 3.79% (active) in the test on HCT-116 colon; -19% (active) in the test on HCC-2998 colon; 4.05% (active) with KM12 colon.
As to `CCc1ccc(-c2nnc(COc3ccc(-c4nc5cc(Cl)c(Cl)cc5[nH]4)cc3OC)o2)cc1`, the growth in the test with SR leukemia is 0.504% (active); in the test on RPMI-8226 leukemia, 56.9%; in the test with OVCAR-8 ovarian it was 28.9%; in the test with OVCAR-5 ovarian it was 103%; with OVCAR-4 ovarian, 45.9%; in the test with SK-OV-3 ovarian, 96.9%. Further, the growth is 64.5% in the test on IGROV1 ovarian; 65.6% with OVCAR-3 ovarian; 77% in the test on HS 578T breast; 55% with NCI/ADR-RES ovarian; 43.6% in the test on T-47D breast; 105% in the test with BT-549 breast. For the same compound, the growth with MDA-MB-435 melanoma was 65.2%; with SW-620 colon, 53%; in the test with MCF7 breast, 15.4%; in the test with HCT-116 colon, 1.36% (active); with HCC-2998 colon it was 82.8%; in the test with KM12 colon, 44.1%.
For `O=C(/C=C/c1ccc(Cl)cc1)c1ccc(Br)cc1`, the growth in the test with SR leukemia is 71.4%; in the test on RPMI-8226 leukemia, 28.1%; in the test on OVCAR-8 ovarian it was 103%; in the test with OVCAR-5 ovarian it was 91.8%; in the test on OVCAR-4 ovarian, 92.5%; in the test with SK-OV-3 ovarian, 100%. The growth with IGROV1 ovarian was 88.2%; in the test with OVCAR-3 ovarian it was 100%; in the test on HS 578T breast, 124%; with NCI/ADR-RES ovarian it was 101%; with T-47D breast it was 79.7%; in the test on BT-549 breast it was 102%. In addition, the growth with MDA-MB-435 melanoma is 99.1%; in the test on SW-620 colon it was 102%; in the test with MCF7 breast, 26.3%; with HCT-116 colon, 75.5%; in the test on HCC-2998 colon, 95%; in the test with KM12 colon it was 93.8%.

Source of the values: PubChem BioAssay (NCI).
